The values that follow come from ChEMBL document CHEMBL1961873, “Compounds: GSK PKIS; Assays: Nanosyn kinase panel” (2012).

SMILES strings stand for the structures.

Assay [1] concerns the target T1, Muscle, skeletal receptor tyrosine-protein kinase (Homo sapiens) (UniProt O15146).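 Also: reported value is the mean percent inhibition of MuSK kinase.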
T1 sequence (whole entry): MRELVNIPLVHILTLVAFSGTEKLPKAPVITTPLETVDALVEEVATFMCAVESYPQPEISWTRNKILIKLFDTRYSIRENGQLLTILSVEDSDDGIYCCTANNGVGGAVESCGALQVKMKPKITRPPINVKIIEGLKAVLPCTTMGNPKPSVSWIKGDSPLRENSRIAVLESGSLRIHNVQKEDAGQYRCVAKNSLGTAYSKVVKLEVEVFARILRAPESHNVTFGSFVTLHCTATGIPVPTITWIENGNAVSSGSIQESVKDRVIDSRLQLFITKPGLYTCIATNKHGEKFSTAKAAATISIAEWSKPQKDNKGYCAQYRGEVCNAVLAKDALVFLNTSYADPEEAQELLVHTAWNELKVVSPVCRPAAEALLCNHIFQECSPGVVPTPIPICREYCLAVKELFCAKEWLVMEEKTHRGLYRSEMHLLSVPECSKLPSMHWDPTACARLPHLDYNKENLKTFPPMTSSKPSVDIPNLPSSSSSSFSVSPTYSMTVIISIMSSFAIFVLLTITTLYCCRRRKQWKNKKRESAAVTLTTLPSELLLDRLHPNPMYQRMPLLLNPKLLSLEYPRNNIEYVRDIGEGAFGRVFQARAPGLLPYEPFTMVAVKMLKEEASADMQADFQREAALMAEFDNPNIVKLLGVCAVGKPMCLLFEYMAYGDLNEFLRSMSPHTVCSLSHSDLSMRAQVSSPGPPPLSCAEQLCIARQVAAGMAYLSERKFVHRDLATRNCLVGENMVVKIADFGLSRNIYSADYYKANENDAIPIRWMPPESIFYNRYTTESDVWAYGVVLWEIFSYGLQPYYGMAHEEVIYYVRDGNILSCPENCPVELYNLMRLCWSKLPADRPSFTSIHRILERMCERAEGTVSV
The following applies: at 1 µM.

Assay [2] addresses Platelet-derived growth factor receptor alpha (Homo sapiens) (UniProt P16234). The conditions noted are these: at 0.1 µM.
Assay [3] has the same target. The conditions noted are these: at 1 µM.
The test system of assay [4] is Platelet-derived growth factor receptor alpha (Homo sapiens), P16234 [D842V]. The conditions noted are these: at 0.1 µM.
Chain of Platelet-derived growth factor receptor alpha (Homo sapiens), P16234 [D842V] (P16234 whole entry D842V): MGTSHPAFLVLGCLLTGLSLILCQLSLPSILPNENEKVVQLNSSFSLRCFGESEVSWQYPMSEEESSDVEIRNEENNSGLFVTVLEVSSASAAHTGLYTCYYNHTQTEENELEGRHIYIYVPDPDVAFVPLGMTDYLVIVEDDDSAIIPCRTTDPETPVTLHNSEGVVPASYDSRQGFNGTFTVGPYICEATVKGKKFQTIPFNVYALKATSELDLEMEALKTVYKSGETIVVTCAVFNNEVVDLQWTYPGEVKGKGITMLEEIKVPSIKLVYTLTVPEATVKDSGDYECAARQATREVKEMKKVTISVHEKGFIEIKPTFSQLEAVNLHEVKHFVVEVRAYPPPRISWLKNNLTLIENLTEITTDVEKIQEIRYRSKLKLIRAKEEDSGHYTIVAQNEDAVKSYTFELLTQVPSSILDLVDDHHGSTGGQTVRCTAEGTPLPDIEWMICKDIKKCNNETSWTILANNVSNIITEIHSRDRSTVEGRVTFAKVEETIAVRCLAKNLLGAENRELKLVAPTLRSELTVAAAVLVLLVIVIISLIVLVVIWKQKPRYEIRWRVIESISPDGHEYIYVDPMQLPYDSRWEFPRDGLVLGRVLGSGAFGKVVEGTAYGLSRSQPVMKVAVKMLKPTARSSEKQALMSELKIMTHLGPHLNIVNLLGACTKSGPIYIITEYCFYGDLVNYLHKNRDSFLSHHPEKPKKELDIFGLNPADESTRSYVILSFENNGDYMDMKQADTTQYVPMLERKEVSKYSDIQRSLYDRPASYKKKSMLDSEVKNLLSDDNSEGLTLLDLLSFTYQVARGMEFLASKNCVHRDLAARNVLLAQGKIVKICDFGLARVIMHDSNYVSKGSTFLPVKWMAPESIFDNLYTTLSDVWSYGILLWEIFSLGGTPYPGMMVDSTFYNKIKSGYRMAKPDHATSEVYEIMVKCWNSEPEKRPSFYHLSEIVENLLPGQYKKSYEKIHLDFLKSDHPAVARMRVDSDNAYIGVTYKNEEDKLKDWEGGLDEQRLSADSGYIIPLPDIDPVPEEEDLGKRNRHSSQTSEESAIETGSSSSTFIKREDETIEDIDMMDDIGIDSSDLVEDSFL
The test system is the same in assay [5]. The following applies: at 1 µM.
For assay [6], the system named is Platelet-derived growth factor receptor alpha (Homo sapiens), P16234 [T674I]. The conditions noted are these: at 0.1 µM.
Chain of Platelet-derived growth factor receptor alpha (Homo sapiens), P16234 [T674I] (P16234 whole entry T674I): as the sequence (P16234 whole entry D842V) above, with T674I, V842D counted along it
Assay [7] has the same test system. The following applies: at 1 µM.
Assay [8] has as its system Platelet-derived growth factor receptor alpha (Homo sapiens), P16234 [V561D]. The conditions noted are these: at 0.1 µM.
Assay [9] shares this test system. The conditions noted are these: at 1 µM.
For assay [10], the target named is Platelet-derived growth factor receptor beta (Homo sapiens) (UniProt P09619). The conditions noted are these: at 0.1 µM.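 Also: reported value is the mean percent inhibition of the kinase.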
Chain of Platelet-derived growth factor receptor beta (Homo sapiens) (P09619 whole entry): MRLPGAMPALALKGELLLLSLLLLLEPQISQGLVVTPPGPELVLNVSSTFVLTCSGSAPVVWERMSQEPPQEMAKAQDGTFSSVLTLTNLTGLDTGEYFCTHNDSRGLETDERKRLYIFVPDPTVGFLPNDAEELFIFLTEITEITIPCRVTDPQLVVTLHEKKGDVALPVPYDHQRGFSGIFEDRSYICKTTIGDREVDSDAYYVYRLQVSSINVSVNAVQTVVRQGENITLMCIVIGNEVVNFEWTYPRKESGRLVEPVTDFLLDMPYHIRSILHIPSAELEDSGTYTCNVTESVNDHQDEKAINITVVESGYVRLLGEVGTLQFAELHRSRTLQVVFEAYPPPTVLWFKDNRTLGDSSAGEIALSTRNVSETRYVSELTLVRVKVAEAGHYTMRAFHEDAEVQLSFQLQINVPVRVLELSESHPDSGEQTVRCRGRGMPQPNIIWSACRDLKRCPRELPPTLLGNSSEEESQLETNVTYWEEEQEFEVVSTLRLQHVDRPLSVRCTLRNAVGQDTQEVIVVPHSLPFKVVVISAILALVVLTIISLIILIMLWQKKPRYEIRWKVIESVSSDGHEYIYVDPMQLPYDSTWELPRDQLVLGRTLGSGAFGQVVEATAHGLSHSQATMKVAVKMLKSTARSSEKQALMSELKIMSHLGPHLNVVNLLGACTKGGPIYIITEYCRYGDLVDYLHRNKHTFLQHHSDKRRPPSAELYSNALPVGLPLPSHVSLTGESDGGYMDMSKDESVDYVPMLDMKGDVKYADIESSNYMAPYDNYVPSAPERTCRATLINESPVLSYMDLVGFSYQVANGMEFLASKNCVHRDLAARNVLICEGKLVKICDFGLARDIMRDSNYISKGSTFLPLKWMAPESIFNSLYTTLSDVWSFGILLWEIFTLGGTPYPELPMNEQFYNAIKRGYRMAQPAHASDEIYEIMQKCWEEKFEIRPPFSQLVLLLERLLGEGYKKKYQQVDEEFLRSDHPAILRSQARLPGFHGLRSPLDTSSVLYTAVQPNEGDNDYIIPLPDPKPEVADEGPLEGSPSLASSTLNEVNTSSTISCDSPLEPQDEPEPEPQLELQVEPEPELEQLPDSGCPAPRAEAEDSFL

Chain of Platelet-derived growth factor receptor alpha (Homo sapiens), P16234 [V561D] (P16234 whole entry V561D): as the sequence (P16234 whole entry D842V) above, with V561D, V842D counted along it
Chain of Platelet-derived growth factor receptor alpha (Homo sapiens) (P16234 whole entry): as the sequence (P16234 whole entry D842V) above, with V842D counted along it

For `COc1cc2ncn(-c3cc(O[C@@H](C)c4ccccc4Cl)c(C(N)=O)s3)c2cc1OC`, the inhibition came out at 14.1% in assay [1]; 37.9% in assay [2]; 73.8% in assay [3]; 27% in assay [4]; 77.1% in [5]; 7.94% in assay [6]. In addition, the inhibition in assay [7] was 50%; in assay [8], 32.4%; in assay [9], 81.5%; in [10], 29.8%.
Turning to `COc1ccccc1Nc1ncc(-c2ccccc2)o1`, the inhibition in [1] amounted to 2.74%; in assay [2] it was 14.1%; in assay [3], 47.5%; in assay [4], 4.24%; in assay [5], 6.87%; in [6], 16.9%. Further, the inhibition in [7] is 69.4%; in [8], 35.6%; in assay [9], 53.5%; in assay [10], 11.1%.
Turning to `COc1cc(C)c(NC(=O)CN(C)C)cc1Nc1nc(Nc2cccc(F)c2C(N)=O)c2cc[nH]c2n1`, the inhibition turned out to be 28.9% in assay [1]; 7.3% in [2]; 16.9% in assay [3]; 1.18% in assay [4]; 3.96% in assay [5]; 0.9% in [6]. Also, the inhibition worked out at 3.29% in assay [7], 1.13% in assay [8], 10.8% in [9] and 2.12% in assay [10].
For the compound `CC(C)=Cc1cccc2c1/C(=N/Nc1ccc(S(N)(=O)=O)cc1)C(=O)N2`, the inhibition in assay [1] worked out at 36.3%; in [2] it was 20.3%; in assay [3], 64.9%; in assay [4], 12.2%; in [5], 58.5%; in assay [6], 7.43%. In addition, the inhibition in [7] turned out to be 46.5%; in [8], 15%; in assay [9] it was 62.5%; in [10], 17.4%.
In the case of `CCCN1CCC(Oc2cc(Nc3nc(Nc4cccc(F)c4C(N)=O)c4cc[nH]c4n3)c(OC)cc2Cl)CC1`, the inhibition was 8.65% in [1]; 3.93% in assay [2]; 11.6% in assay [3]; 0.78% in assay [4]; -0.29% in assay [5]; 2.51% in assay [6]. Also, the inhibition was determined as 1.04% in assay [7], 1.89% in assay [8], 4.25% in [9] and 4.35% in [10].
With `Cc1ccc(C(=O)NC2CCCCC2)cc1-c1ccc(C(=O)NCC2CC2)cc1`, the inhibition worked out at 8.57% in [1]; 12.3% in [2]; 12.8% in assay [3]; 2.47% in assay [4]; 1.67% in assay [5]; 4.09% in assay [6]. For the same compound, the inhibition is -1.01% in [7], 1.21% in assay [8], 17.2% in assay [9] and 6.66% in assay [10].
As for `N#Cc1c(NC(=O)c2cccc3ccccc23)sc2c1CCCC2`, the inhibition in [1] turned out to be 4.97%; in assay [2] it was 6.56%; in assay [3] it was 12.2%; in assay [4] it was 4.04%; in assay [5], 4.85%; in assay [6], 4.77%. Also, the inhibition came to 9.67% in assay [7], 3.45% in [8], 6.79% in assay [9] and 3.17% in assay [10].
On to `[O-][S+]1CCN(Cc2ccc(-c3ccc4ncnc(Nc5ccc(OCc6ccccc6)c(F)c5)c4c3)o2)CC1`, for which the inhibition is 3.05% in assay [1]; 3.33% in assay [2]; 4.2% in [3]; 2.67% in assay [4]; 1.42% in [5]; 2.19% in assay [6]. Moreover, the inhibition in assay [7] is 3.59%; in [8] it was 0.45%; in assay [9], 3.92%; in assay [10], 1.19%.
For `Cc1cc(O)cc(C)c1/C=C/c1cncc(-c2nn[nH]n2)c1`, the inhibition in assay [1] was found to be 2.94%; in assay [2], 10.7%; in [3], 50.9%; in assay [4], 2.87%; in [5] it was 22.2%; in assay [6], 7.51%. In addition, the inhibition in assay [7] was 5.59%; in [8], 12.1%; in assay [9], 59.3%; in [10], 9.66%.
For `COc1ccc(COc2ccc(Cc3cnc(N)nc3N)cc2OC)cc1`, the inhibition came out at 9.52% in [1]; 10.9% in [2]; 15.7% in [3]; 0.95% in [4]; 1.88% in assay [5]; 2.62% in assay [6]. In addition, the inhibition in assay [7] was 1.3%; in [8], 2.4%; in assay [9] it was 5.93%; in assay [10], 8.68%.
As to `O=C(Nc1n[nH]c2nc(-c3ccco3)c(Br)cc12)C1CC1`, the inhibition was determined as 6.32% in assay [1]; 4.56% in assay [2]; 12.9% in assay [3]; 0.77% in assay [4]; 4.15% in [5]; 5.19% in assay [6]. The inhibition in assay [7] came to 6.07%; in [8], 0.75%; in assay [9], 4.4%; in [10], 3.97%.
Consider `Cc1nn(C)c2cc(N(C)c3ccnc(Nc4cccc(S(N)(=O)=O)c4)n3)ccc12`, for which the inhibition in assay [1] was 6.58%; in assay [2], 22.9%; in assay [3] it was 61.2%; in assay [4], 7.33%; in assay [5], 36.1%; in [6] it was 5.29%. The inhibition worked out at 15.1% in assay [7], 23.2% in [8], 70.1% in assay [9] and 18.2% in [10].
For the compound `CS(=O)(=O)CCNCc1ccc(-c2ccc3ncnc(Nc4ccc(OCc5cccc(F)c5)c(C(F)(F)F)c4)c3c2)o1`, the inhibition in [1] was determined as 2.72%; in [2], 2.57%; in [3], 6.52%; in [4], 2.53%; in assay [5], 4.33%; in assay [6] it was 5.78%. Besides, the inhibition was 5.59% in assay [7], 3.25% in [8], 3.17% in [9] and -0.33% in assay [10].
In the case of `CS(=O)(=O)CCNCc1ccc(-c2ccc3ncnc(Nc4ccc(OCc5ccccc5)c(Cl)c4)c3c2)o1`, the inhibition in assay [1] was 4.27%; in assay [2] it was 6.84%; in [3], 9.41%; in assay [4], 2.28%; in [5] it was 2.49%; in assay [6], 8.72%. The inhibition in assay [7] is 11.1%; in [8], 4.4%; in assay [9] it was 4.91%; in assay [10], 2.08%.
Consider `CN1CCC(C(=O)Nc2n[nH]c3nnc(-c4ccccc4)cc23)CC1`, for which the inhibition in assay [1] is 5.06%; in assay [2], 5.74%; in assay [3], 16.5%; in [4], 3.37%; in assay [5], 3.2%; in [6], 6.86%. The inhibition turned out to be 7.55% in [7], 7.2% in assay [8], 6.38% in assay [9] and 2.43% in assay [10].
Consider `NCc1ccc(-c2nc(-c3ccc(Cl)c(O)c3)c(-c3ccncc3)[nH]2)cc1`, for which the inhibition is 2.08% in [1]; 6.86% in [2]; 25.6% in assay [3]; 6.11% in assay [4]; 31% in assay [5]; 2.74% in assay [6]. Besides, the inhibition in assay [7] worked out at 2.2%; in [8], 5.6%; in assay [9] it was 25.9%; in assay [10], 7.07%.
